This note sets out measurements from PubChem BioAssay AID1259415 (National Center for Advancing Translational Sciences (NCATS), 2018).

Among all 410,000 compounds or so, about 18,000 (4.4%) were called active. Inconclusive results (about 7%) are left out. For the sample, actives were picked, then their nearest neighbours and some compounds at random. Values without a mark were called inactive. Cut-off read from the data, not from the text of the source: active = activity change below about -60%; inconclusive = no clear call, values can overlap the other calls; inactive = above about -39%.
% is set by controls: 0 for no effect and ±100 for the full control effect.

A short description of this assay: qHTS Assay for inhibitors of the human cytomegalovirus (HCMV). Conditions: HFF cells, HCMV-luciferase reporter, 72 h; at 57.5 µM; hits give low values. In short, it runs like this: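 Steps: HFFs plated, 16 h 37C; compounds added; HCMV-luciferase added to MOI 1 PFU/cell; 72 h 37C; OneGlo reagent, 5 min room temperature; luminescence read, normalized to controls.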
A general note: Quantitative high-throughput screening tests each substance at several concentrations.
With `COc1cccc(CNC(=O)c2cc(=O)[nH]c3ccc(S(=O)(=O)N4CCCCC4)cc23)c1`, the activity change, negative = inhibition was 0.829%.

Regarding `O=C(O)CSc1nccn1-c1cccc(Cl)c1`, the activity change, negative = inhibition is -24.9%.

Consider `COc1cc(NC(=O)COC(=O)c2cc(S(=O)(=O)N3CCOCC3)ccc2F)cc(OC)c1`, for which the activity change, negative = inhibition was -68.7% (active).

Consider `COc1cccc(NC(=O)c2ccc3nc(CCc4ccccc4)oc3c2)c1`, for which the activity change, negative = inhibition is 41.2%.

For the molecule `CC1=C(C(=O)Nc2ccccc2)C(c2ccc(C)cc2)n2nc(SCc3ccccc3C)nc2N1` (stereo not given), the activity change, negative = inhibition was 1.28%.

Consider `CC(OC(=O)c1c(F)cccc1F)C(=O)NCCC1=CCCCC1` (stereo not given), for which the activity change, negative = inhibition was 20.1%.

On to `COc1ccc(C(=O)CSc2c(C(C)C)cnc3c2c(=O)n(C)c(=O)n3C)cc1`, for which the activity change, negative = inhibition is 8.98%.

Turning to `COc1ccccc1CNC(=O)CCn1c(=O)c2ccccc2n(CC(=O)Nc2ccc(Br)cc2F)c1=O`, the activity change, negative = inhibition is -12.3%.

For `Cc1ccc([C@H]2C[C@H](O)[C@@H](n3cc(COC(=O)c4ccccc4)nn3)CN2C(=O)C2CCCCC2)cc1`, the activity change, negative = inhibition is 1.46%.

Regarding `CCOCCc1nn2c(=O)cc(COC(=O)CNC(=O)c3ccc(C(C)(C)C)cc3)nc2s1`, the activity change, negative = inhibition was -3.83%.

As to `COc1ccccc1OCC(=O)Nc1nnc2n1CCS2`, the activity change, negative = inhibition was 1.36%.

With `O=C(CSc1ncc(S(=O)(=O)c2ccc(Br)cc2)c(=O)[nH]1)Nc1ccc2c(c1)OCCO2`, the activity change, negative = inhibition is 3.97%.

As to `CC1(C)CCSC(/C=C/c2ccccc2)=N1`, the activity change, negative = inhibition was -97.3% (active).

As for `CCOc1ccccc1NC(=O)CSc1ncc(S(=O)(=O)c2ccc(C(C)(C)C)cc2)c(=O)[nH]1`, the activity change, negative = inhibition was -2.52%.

`CCCCOc1ccc(CSC(=N)N)cc1[N+](=O)[O-]`: the activity change, negative = inhibition was -63.8% (active).

Take `COc1ccc(N2CCN(S(=O)(=O)CCNC(=O)C34CC5CC(CC(C5)C3)C4)CC2)cc1`: the activity change, negative = inhibition is -36.2%.

As for `CCOc1ccc(Nc2nc(Cc3nnc(SCC(=O)c4ccc(C)cc4)o3)cs2)cc1`, the activity change, negative = inhibition is -18.3%.

Turning to `O=C1C=C(c2cccc(Cl)c2O)C[C@@H](c2ccc(F)cc2)C1`, the activity change, negative = inhibition was 15.9%.

For `Fc1ccccc1C(c1nnnn1Cc1ccc2c(c1)OCO2)N1CCN(Cc2ccccc2)CC1` (stereo not given), the activity change, negative = inhibition was -2.67%.

For `CC(=O)Nc1c(C)nn(-c2ccccc2)c1N1CCC(C(=O)Nc2cc(Cl)ccc2C)CC1`, the activity change, negative = inhibition was 54.8%.

Turning to `COc1ccc(CC(=O)Nc2ccc(-c3nnc(-c4ccc(C)cc4)o3)cc2)cc1`, the activity change, negative = inhibition is -63.2% (active).

For `CCOC(=O)C1Sc2[nH]c(=O)sc2C(c2ccc(Cl)cc2)C1C(=O)OCC` (stereo not given), the activity change, negative = inhibition was -32.8%.

Regarding `CCCc1c(-c2ccccc2F)ncn1Cc1ccccc1OC`, the activity change, negative = inhibition is -31.6%.

Regarding `Cc1ccccc1NC(=O)COC(=O)c1cc(C)n(C2CC2)c1C`, the activity change, negative = inhibition is -2.16%.

Regarding `Cc1ccc2oc3c(c(=O)c2c1)C(c1ccc(O)cc1)N(Cc1ccc2c(c1)OCO2)C3=O` (stereo not given), the activity change, negative = inhibition was -1.21%.

In the case of `COc1cccc(NC(=O)COC(=O)c2ccc3ccccc3n2)c1`, the activity change, negative = inhibition was 78.4%.

With `COc1ccccc1Cc1nc2ccccc2nc1SCC(=O)N1CCCc2ccccc21`, the activity change, negative = inhibition is 8.07%.

With `Cc1ccc(S(=O)(=O)c2nc(-c3ccco3)oc2SCC(=O)Nc2ccc(F)cc2)cc1`, the activity change, negative = inhibition was 1.94%.

With `CC(=O)c1ccc(NC(c2ccc(F)cc2)c2nnc(-c3ccccc3)o2)cc1` (stereo not given), the activity change, negative = inhibition was 16.8%.

As for `CC1CCc2sc(C(=O)N/N=C/C3CCCCC3)cc2C1` (stereo not given), the activity change, negative = inhibition was 13.4%.

As to `CC(C)(CNC(=O)c1ccc(Cl)c(S(=O)(=O)N2CCc3ccccc3C2)c1)N1CCOCC1`, the activity change, negative = inhibition was -77.7% (active).

With `Cc1ccc(C(O)P(=O)(OC(C)C)c2ccc(N(C)C)cc2)cc1` (stereo not given), the activity change, negative = inhibition is 15.1%.

For `CCc1ccccc1NC(=O)N1CCC2(CC1)Oc1ccccc1C(=O)N2Cc1ccccc1F`, the activity change, negative = inhibition is 6.91%.

In the case of `COc1ccc(N(C)S(=O)(=O)c2ccc3c(c2)CC(C)N3C(=O)C2CC2)c(OC)c1` (stereo not given), the activity change, negative = inhibition is -22.8%.

Turning to `COC(=O)c1cc(NC(=O)CCS(=O)(=O)c2cc(Br)cc3c2N(C(=O)C2CC2)CC3)cc(C(=O)OC)c1`, the activity change, negative = inhibition was 3.41%.

For `Cc1noc(/C=C/c2ccco2)c1S(=O)(=O)N1CCC(C(=O)Nc2ccc(Cl)cn2)CC1`, the activity change, negative = inhibition was -79.9% (active).

On to `COC(=O)[C@]12CCCCC=C1N(Cc1cccc3ccccc13)C(=O)[C@H](CC(=O)N1CCOCC1)C2`, for which the activity change, negative = inhibition was 12.2%.

On to `COc1cccc(Cn2c(SCc3ccc(C(=O)N4CCC(C)CC4)cc3)nc3ccncc32)c1`, for which the activity change, negative = inhibition is -13.1%.

For `CSc1ccc(C2C(C(=O)Nc3ccccc3)=C(C)Nc3nc4ccccc4n32)cc1` (stereo not given), the activity change, negative = inhibition is 8.38%.

For the molecule `Cc1c(C#N)c(NC(=O)c2ccccc2)n(Cc2ccccc2)c1C`, the activity change, negative = inhibition was -33.4%.

On to `Cc1ccccc1CN1C[C@@H]2C[C@@H](c3cn(C)nc3-c3ccccc3)N3CCC[C@@]23C1=O`, for which the activity change, negative = inhibition is 32.8%.

For `CCc1ccc(OCC(=O)OCC(=O)c2c(N)n(C)c(=O)n(C)c2=O)cc1`, the activity change, negative = inhibition is -68.3% (active).

As to `COc1ccc(OC)c(CNC(=O)CN2C(=O)CCn3nc(-c4cn(C)c5ccccc45)cc32)c1`, the activity change, negative = inhibition was 3.11%.

`CCn1c(SCC(=O)NC2CC2)nnc1-c1ccccn1`: the activity change, negative = inhibition was -72.6% (active).

Turning to `CCn1c(-c2ccncc2)n[nH]c1=S`, the activity change, negative = inhibition was -21.8%.
